Measured values published in PubChem BioAssay (Tox21).
Results filed as inconclusive are left out. The source made the active and inactive calls. Unless noted, the call rests on the fitted dose curve.

How the values were obtained:
[1] = Nuclear factor erythroid 2-related factor 2/antioxidant responsive element (Nrf2/ARE) small molecule agonists: qHTS cell viability counter screen in human keratinocytes (AID 1919968; active means well fitted curve in the direction sought with a large enough effect in the repeat runs; an effect the other way counts as inactive or inconclusive; further: nearly all actives have a fitted effect of over 55% in size)
In short: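 Seed 1,500 KeratinoSens cells per well, then incubate 5 h at 37 C/5% CO2. Add compounds in DMSO and incubate 23 h. Add CellTiter-Fluor, wait 1 h and read fluorescence.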

[2] = Nuclear factor erythroid 2-related factor 2/antioxidant responsive element (Nrf2/ARE) small molecule agonists: luciferase reporter gene qHTS assay in human keratinocytes (AID 1919969); further: nearly all actives have a fitted effect of over 35% in size
[3] = target: Gonadotropin-releasing hormone receptor (Homo sapiens) (UniProt P30968); experiment: Human gonadotropin-releasing hormone receptor (GnRHR) small molecule agonists, calcium flux assay in GnRHR-HEK293 cells (AID 1920063); further: nearly all actives have a fitted effect of over 35% in size
In short: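 Cells: HEK293 stably expressing human GnRHR. Steps: overnight (18 h) culture, 1 h calcium dye loading at 37 C, compound addition, kinetic fluorescence read at 480/540 nm. Each compound tested at 15 concentrations in triplicate.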

[4] = target: KiSS-1 receptor (Homo sapiens) (UniProt Q969F8); experiment: Human kisspeptin (KISS1R) small molecule agonists, calcium flux assay in KISS1R-HEK293 cells (AID 1920064; active means well fitted curve in the direction sought with a large enough effect in the repeat runs; an effect the other way counts as inactive or inconclusive)
In short: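 Cells plated and incubated 18 h; dye added, 1 h at 37 C; compounds in DMSO pinned in; signal read at 480/540 nm every second for 3 min. Each compound tested at 15 concentrations in triplicate.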

[5] = G protein-coupled receptor (GPCR) small molecule agonists, calcium flux assay: HEK293 wild type cell line counter screen (AID 1920065)
In short: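 Counter-screen of the Tox21 10K library for non-specific calcium release: dye-loaded cells received compounds in DMSO and were monitored by kinetic fluorescence (480/540 nm, 3 min). Fifteen concentrations, run in triplicate.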

[6] = p53 small molecule agonists, cell-based qHTS assay with human liver microsomes (AID 1963577);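 further: p53 response element beta-lactamase reporter cells with liver microsomes plus NADPH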
In short: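 Reporter activation was measured by LiveBLAzer fluorescence intensity in p53RE-bla cells, which had been exposed to compounds for 16 h at 37 C alongside 0.5 mg/mL human liver microsomes and 0.5 mg/mL NADPH (final concentrations).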

[7] = p53 small molecule agonists, cell-based qHTS assay with rat liver microsomes (AID 1963578)
In short: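 Compound in DMSO added to p53RE-bla cells 5 h post-plating; rat microsomes/NADPH 0.5 mg/mL final; 16 h, 37 C; LiveBLAzer 2 h RT.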

[8] = p53 small molecule agonists, cell-based qHTS assay with human liver microsomes: qHTS cell viability counter screen (AID 1963579); further: nearly all actives have a fitted effect of over 45% in size
In short: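 HLM-supplemented (0.5 mg/mL final) and NADPH-supplemented (0.5 mg/mL final) p53RE-bla cultures, 4,000 cells per well, were dosed with compounds in DMSO for 16 h at 37 C; luminescent ATP detection (CellTiter-Glo, 30 min, room temperature) quantified surviving cells.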

[9] = p53 small molecule agonists, cell-based qHTS assay with rat liver microsomes: qHTS cell viability counter screen (AID 1963580); further: nearly all actives have a fitted effect of over 45% in size
In short: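 Viability is assessed in parallel with the p53 reporter read: HCT-116 p53RE-bla cells receive compounds plus rat microsomes and NADPH (0.5 mg/mL final apiece), incubate 16 h at 37 C, and then CellTiter-Glo luminescence is recorded.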

[10] = p53 small molecule agonists, cell-based qHTS assay: qHTS cell viability counter screen (AID 1963581); further: nearly all actives have a fitted effect of over 45% in size
In short: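 Cells: HCT-116 with p53 response element-driven beta-lactamase. Treatment: 16 h, 37 C, compounds in DMSO. Read: CellTiter-Glo luminescence after 30 min RT.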

[11] = p53 small molecule agonists, cell-based qHTS assay (AID 1963582; active means well fitted activation curve with a large enough effect in the signal ratio in the repeat runs, not every such curve was filed as active; the % refers to the signal ratio)
In short: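 Quantitative HTS in p53RE-bla cells: after a 5 h settling period, compounds delivered in DMSO were left on cells for 16 h at 37 C, and reporter induction was measured as fluorescence following 2 h substrate loading.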

[12] = cAMP Responsive Elements (CRE) small molecule agonists, cell-based qHTS assay (AID 1963590)
In short: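 Agonist mode qHTS in CRE-bla HEK 293T cells: compounds dosed from DMSO for 3 h at 37 C/5% CO2, followed by LiveBLAzer B/G FRET substrate for 2 h at room temperature.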

[13] = cAMP Responsive Elements (CRE) small molecule antagonists, cell-based qHTS assay (AID 1963591; active means well fitted inhibition curve with a large enough effect in the signal ratio in the repeat runs, not every such curve was filed as active; the % refers to the signal ratio)
In short: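 Antagonist mode: test compounds are co-incubated with the adenylyl cyclase activator NKH477 (0.25 uM final) on CRE-bla HEK293T cells for 3 h at 37 °C, followed by LiveBLAzer substrate loading.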

[14] = target: Beta-2 adrenergic receptor (Homo sapiens) (UniProt P07550); experiment: Adrenergic beta2 receptor (ADRB2) small molecule antagonists, cell-based qHTS assay (AID 1963592); further: series mostly up to about 92 µM; nearly all actives have a fitted effect of over 50% in size
In short: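 Cells (CHO, stable ADRB2 overexpression) incubated 18-20hr at 37C; compounds added from DMSO; agonist mix (1nM isoproterenol, 100uM IBMX, 25uM Ro-20-1724) added; 0.5hr RT; d2-cAMP and anti-cAMP-cryptate added; 1hr RT; 665/615 nm read.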

[15] = target: D(2) dopamine receptor (Homo sapiens) (UniProt P14416); experiment: Dopamine D2 receptor (DRD2) small molecule agonists, cell-based qHTS assay (AID 1963594); further: nearly all actives have a fitted effect of over 35% in size
In short: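 HEK293 cells stably expressing human DRD2, pre-treated with PDE inhibitor Ro20-1724 (0.1 mM final) and compound 10 min at room temperature, then stimulated with NKH477 (200nM […]) for 30 min. cAMP read by HTRF (665/620 nm).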

[16] = target: D(2) dopamine receptor (Homo sapiens) (UniProt P14416); experiment: Dopamine D2 receptor (DRD2) small molecule antagonists, cell-based qHTS assay (AID 1963595; active means well fitted inhibition curve with a large enough effect in the signal ratio in the repeat runs, with a control signal flat; the % refers to the signal ratio)
In short: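 Antagonist mode in DRD2-HEK293 cells: after compound addition with 0.1 mM Ro20-1724, cells received quinpirole (12 nM) and NKH477 (200 nM) for 30 min at room temperature; HTRF cAMP read after 1 h detection.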

[17] = target: Beta-2 adrenergic receptor (Homo sapiens) (UniProt P07550); experiment: Adrenergic beta2 receptor (ADRB2) small molecule agonists, cell-based qHTS assay (AID 1963593);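 further: CHO cells stably overexpressing human ADRB2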
In short: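 CHO cells stably over-expressing ADRB2 were plated overnight at 37C, then dosed with compounds plus a stimulation mix containing 100uM IBMX and 25uM Ro-20-1724 for 0.5hr at room temperature. cAMP was measured by HTRF competition, 1hr.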
On the % scale 0 is the no-effect control and ±100 the full control effect.

D(2) dopamine receptor (Homo sapiens), sequence (P14416 whole entry, looked up): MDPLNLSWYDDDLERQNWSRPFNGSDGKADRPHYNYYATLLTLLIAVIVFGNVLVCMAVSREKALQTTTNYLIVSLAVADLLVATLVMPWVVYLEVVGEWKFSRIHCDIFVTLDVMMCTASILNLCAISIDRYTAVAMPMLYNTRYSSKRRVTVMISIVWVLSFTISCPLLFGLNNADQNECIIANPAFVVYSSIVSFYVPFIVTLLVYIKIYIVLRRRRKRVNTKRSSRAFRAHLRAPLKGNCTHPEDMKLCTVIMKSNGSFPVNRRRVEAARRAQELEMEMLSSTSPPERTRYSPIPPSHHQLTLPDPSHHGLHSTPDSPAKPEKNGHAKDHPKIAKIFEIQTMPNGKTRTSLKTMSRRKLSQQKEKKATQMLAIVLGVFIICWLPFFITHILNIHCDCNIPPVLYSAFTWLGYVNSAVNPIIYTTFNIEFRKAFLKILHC
Gonadotropin-releasing hormone receptor (Homo sapiens), sequence (P30968 whole entry, looked up): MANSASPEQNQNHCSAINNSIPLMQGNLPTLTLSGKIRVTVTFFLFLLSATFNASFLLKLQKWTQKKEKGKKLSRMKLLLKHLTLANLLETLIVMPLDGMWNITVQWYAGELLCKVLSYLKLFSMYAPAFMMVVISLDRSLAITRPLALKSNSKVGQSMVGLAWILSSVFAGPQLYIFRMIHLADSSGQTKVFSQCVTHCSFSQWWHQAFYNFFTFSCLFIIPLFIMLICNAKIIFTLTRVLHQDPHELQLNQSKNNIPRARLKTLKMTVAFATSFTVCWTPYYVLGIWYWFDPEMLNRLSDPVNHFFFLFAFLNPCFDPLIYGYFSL
Beta-2 adrenergic receptor (Homo sapiens), sequence (P07550 whole entry, looked up): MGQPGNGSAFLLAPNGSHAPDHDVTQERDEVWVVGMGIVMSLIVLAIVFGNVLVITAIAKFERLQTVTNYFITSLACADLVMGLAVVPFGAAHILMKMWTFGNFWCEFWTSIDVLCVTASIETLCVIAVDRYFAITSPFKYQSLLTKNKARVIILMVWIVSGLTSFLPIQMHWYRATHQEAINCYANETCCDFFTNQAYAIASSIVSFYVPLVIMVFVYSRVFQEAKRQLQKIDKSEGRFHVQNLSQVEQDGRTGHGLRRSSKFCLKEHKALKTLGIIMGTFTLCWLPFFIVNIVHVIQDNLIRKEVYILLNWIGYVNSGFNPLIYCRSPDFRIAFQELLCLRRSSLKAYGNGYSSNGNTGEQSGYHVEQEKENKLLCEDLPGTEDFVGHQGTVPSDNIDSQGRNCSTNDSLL
KiSS-1 receptor (Homo sapiens), sequence (Q969F8 whole entry, looked up): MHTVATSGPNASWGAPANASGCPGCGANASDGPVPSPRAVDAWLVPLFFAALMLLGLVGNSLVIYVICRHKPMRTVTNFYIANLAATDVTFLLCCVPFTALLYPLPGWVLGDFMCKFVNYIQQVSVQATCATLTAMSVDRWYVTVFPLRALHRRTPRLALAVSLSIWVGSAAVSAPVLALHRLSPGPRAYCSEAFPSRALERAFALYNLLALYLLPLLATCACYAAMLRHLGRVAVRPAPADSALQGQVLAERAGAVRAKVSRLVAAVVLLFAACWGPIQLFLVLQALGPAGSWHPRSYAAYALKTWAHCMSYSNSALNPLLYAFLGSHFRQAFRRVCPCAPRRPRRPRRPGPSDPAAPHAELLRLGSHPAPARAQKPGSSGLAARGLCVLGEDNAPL

CC(C(=O)O)c1cccc(Oc2ccccc2)c1 (stereo not drawn)
inactive: Potency [1] | Potency [2] | Potency [3] | outcome [4] | outcome [5] | Potency [6] | Potency [7] | Potency [8] | Potency [9] | Potency [10] | Potency [11] | Potency [12] | Potency [13] | Potency [14] | Potency [15] | Potency [16]

CC(=O)O[C@H]1C[C@@H]2CC[C@@H]3[C@H](CC[C@@]4(C)[C@H]3C[C@H]([N+]3(C)CCCCC3)[C@@H]4OC(C)=O)[C@@]2(C)C[C@@H]1N1CCCCC1
inactive: Potency [1] | Potency [2] | Potency [3] | outcome [4] | outcome [5] | Potency [6] | Potency [7] | Potency [8] | Potency [9] | Potency [10] | Potency [11] | Potency [12] | Potency [13] | Potency [14] | Potency [15] | Potency [16]

NCCCCCC(=O)O
inactive: Potency [1] | Potency [2] | Potency [3] | outcome [4] | outcome [5] | Potency [6] | Potency [7] | Potency [8] | Potency [9] | Potency [10] | Potency [11] | Potency [12] | Potency [13] | Potency [14] | Potency [15] | Potency [16]

CCn1cc(C(=O)O)c(=O)c2cnc(N3CCCC3)nc21
inactive: activity change, negative = cytotoxicity [1] -0.789% [at 8.39 µM] | activity, positive = activation [2] 0.384% [at 8.39 µM] | activity change [3] -1.43% [at 5.22 µM, active compounds read high] | activation [4] 2.91% [at 6.97 µM] | activation [5] 0.533% [at 5.23 µM] | activation [6] 10.8% [at 5.99 µM] | activation [7] -0.037% [at 5.99 µM] | activity change, negative = cytotoxicity [8] 17.3% [at 5.99 µM] | activity change, negative = cytotoxicity [9] -0.816% [at 5.99 µM] | activity change, negative = cytotoxicity [10] -0.227% [at 5.99 µM] | activation [11] 1.25% [at 5.99 µM] | activation [12] -3.86% [at 8.39 µM] | activity change, negative = inhibition [13] -10.5% [at 8.39 µM] | activity change, negative = inhibition [14] -0.194% [at 8.39 µM] | activation [15] 1.32% [at 8.39 µM] | activity change, negative = inhibition [16] 2.86% [at 8.38 µM]

O=C(NCCN1CCOCC1)c1ccc(Cl)cc1
inactive: Potency [1] | Potency [2] | Potency [3] | outcome [4] | outcome [5] | Potency [6] | Potency [7] | Potency [8] | Potency [9] | Potency [10] | Potency [11] | Potency [12] | Potency [13] | Potency [14] | Potency [17] | Potency [16]

Cc1[nH]cnc1CN1CCc2c(c3ccccc3n2C)C1=O
inactive: Potency [1] | Potency [2] | Potency [3] | outcome [4] | outcome [5] | Potency [6] | Potency [7] | Potency [8] | Potency [9] | Potency [10] | Potency [11] | Potency [12] | Potency [13] | Potency [14] | Potency [17] | Potency [15] | Potency [16]

CC[N+](CC)(CC)CCOc1cccc(OCC[N+](CC)(CC)CC)c1OCC[N+](CC)(CC)CC
inactive: Potency [1] | Potency [2] | Potency [3] | outcome [4] | outcome [5] | Potency [6] | Potency [7] | Potency [8] | Potency [9] | Potency [10] | Potency [11] | Potency [12] | Potency [13] | Potency [14] | Potency [17] | Potency [16]
